Bioassay records deposited in PubChem by National Center for Advancing Translational Sciences (NCATS).
Only some compounds are listed: those with a hit (about 1.4% of all), similar ones and a draw of the others.
Giardia FBPA inh-1: Giardia lamblia aldolase inhibition. purified Giardia FBPA. A8B2U2. 290,000 tested, 0.71% active. Potency, µM (doses to about 59.6 µM), most hits filed as inhibitors; also: nearly all actives have a fitted effect of over 55% in size
Target sequence (A8B2U2 whole entry, looked up): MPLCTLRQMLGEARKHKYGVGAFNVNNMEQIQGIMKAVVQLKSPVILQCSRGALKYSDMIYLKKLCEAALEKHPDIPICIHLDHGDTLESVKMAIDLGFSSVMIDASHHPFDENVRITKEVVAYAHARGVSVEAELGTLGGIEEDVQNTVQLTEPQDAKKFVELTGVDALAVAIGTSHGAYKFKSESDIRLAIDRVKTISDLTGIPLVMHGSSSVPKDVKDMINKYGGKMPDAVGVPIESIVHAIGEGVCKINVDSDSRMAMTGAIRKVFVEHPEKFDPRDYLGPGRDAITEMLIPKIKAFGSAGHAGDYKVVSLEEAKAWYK
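40 nM FBPA preincubated 10 min at RT with compound (up to 57.5 uM final), then substrate plus GAPDH/TPI/NAD/arsenate coupling and diaphorase/resazurin added. Fluorescence read after 20 min at RT, 525/598 nm.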
AmpC no deterg: blocks E. coli AmpC beta-lactamase in detergent-free assay; P00811; AmpC nitrocefin hydrolysis, absorbance 480 nm, 0.0001% Triton; Potency, µM (titrated, usually from 57.1 µM), usual class: inhibitors; 330,000 tested, 0.52% active; AID 485341; also: nearly all actives have a fitted effect of over 20% in size
Target sequence (P00811 whole entry, looked up): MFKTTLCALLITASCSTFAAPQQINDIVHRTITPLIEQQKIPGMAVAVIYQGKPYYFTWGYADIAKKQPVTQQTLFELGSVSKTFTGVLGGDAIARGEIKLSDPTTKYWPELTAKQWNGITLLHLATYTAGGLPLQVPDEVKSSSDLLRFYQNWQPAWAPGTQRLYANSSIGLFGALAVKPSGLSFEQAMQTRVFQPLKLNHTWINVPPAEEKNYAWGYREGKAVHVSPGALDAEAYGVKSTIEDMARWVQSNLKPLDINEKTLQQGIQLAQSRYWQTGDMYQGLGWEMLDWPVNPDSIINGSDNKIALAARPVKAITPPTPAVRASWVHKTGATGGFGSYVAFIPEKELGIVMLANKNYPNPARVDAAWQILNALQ
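AmpC (5.3 nM in the dispensed reagent) in 20 mM phosphate pH 7.0 with 0.01% (detergent screen) or 0.0001% Triton X-100 was preincubated with compounds for 15 min at room temperature. Nitrocefin was then added from an 800 uM solution, and hydrolysis was followed at 480 nm.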
NS1 inh: influenza NS1 inhibition | Potency, µM (series often up to 46.1 µM) | AID 2326 | 270,000 tested, 0.4% active; calls by dose curve; also: actives are rising curves; nearly all actives have a fitted effect of over 50% in size
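S. cerevisiae expressing influenza A NS1, grown in glucose, washed, then diluted 1:100 into pH 6.0 -URA galactose medium with 23 nl compound. Growth recovery read as OD600; NS1-free strain serves as control.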
AmpC inh detg: inhibitors of E. coli AmpC beta-lactamase with detergent; AmpC hydrolysis of nitrocefin, absorbance 480 nm, 0.01% Triton; Potency, µM (series often up to 114 µM), hits mostly inhibitors; 370,000 tested, 0.041% active; AID 485294; also: nearly all actives have a fitted effect of over 25% in size
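20 mM phosphate pH 7.0 + 0.01% (detergent screen) or 0.0001% Triton X-100; 5.3 nM AmpC reagent; cpd preinc 15 min RT; nitrocefin (800 uM stock) to start; A480 q20 s × 4 min; Activity was normalised to no-enzyme and no-compound control wells.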
SARS PLpro yeast: blocks SARS-CoV papain-like protease in a yeast assay | Potency, µM (series often up to 32.9 µM), hits mostly activators | 330,000 tested, 0.19% active | S. cerevisiae expressing SARS-CoV PLpro, growth rescue | AID 485353; calls by dose curve; also: nearly all actives have a fitted effect of over 55% in size
Giardia growth: Giardia lamblia growth inhibition | shares compounds with Giardia FBPA inh-1 | Potency, µM (series often up to 57.5 µM), most hits filed as inhibitors | 1,500 tested, 5% active | Giardia lamblia trophozoite growth inhibition;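 also: trophozoites exposed to compound for 48 h at 37 °C; nearly all actives have a fitted effect of over 70% in size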
Mammalian tox: counter-screen for Giardia aldolase inhibitors: mammalian cell toxicity; shares compounds with Giardia FBPA inh-1; mammalian cell viability counter-screen, qHTS; Potency, µM (top dose mostly 57.5 µM), usual class: inhibitors; 1,500 tested, 4% active;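 also: Chinese hamster ovary cells used as mammalian cytotoxicity surrogate; viability measured as cellular ATP by luminescence; compound exposure lasted 48 h before reading; nearly all actives have a fitted effect of over 60% in size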
Giardia FBPA inh-2: confirmation of Giardia fructose-bisphosphate aldolase inhibitors. shares compounds with Giardia FBPA inh-1. purified Giardia aldolase enzyme activity, qHTS. Potency, µM (series often up to 57.5 µM), hits mostly inhibitors. 1,500 tested, 5% active. AID 2787; also: nearly all actives have a fitted effect of over 45% in size
Rabbit aldolase: rabbit FBP aldolase inhibition by Giardia aldolase hits; 1,500 tested, 4% active; Rabbit muscle FBPA enzyme inhibition, selectivity counter-screen; AID 2794; Potency, µM (series often up to 57.5 µM), actives largely listed as inhibitors; shares compounds with Giardia FBPA inh-1; also: nearly all actives have a fitted effect of over 60% in size
GAPDH counter: GAPDH inhibition flagged for Giardia aldolase hits. shares compounds with Giardia FBPA inh-1. GAPDH coupling enzyme counterscreen, biochemical, qHTS. Potency, µM (doses to about 57.5 µM), usual class: inhibitors. 1,500 tested, 6% active. AID 2795; also: nearly all actives have a fitted effect of over 55% in size
Numbers stand for hits; . = inactive; ? = inconclusive; / = not tested or not shown; [ ] = another dose, or the depositor's remark. Unless noted, calls follow the shape of the dose curve; as a rule, active = well fitted curve in the direction sought with a large enough effect; inconclusive = small, poorly fitted or top-dose-only effect, or another doubt; inactive = no such curve, though single readings can be large; an effect the other way counts as inactive or inconclusive.

SMILES	Giardia FBPA inh-1	AmpC no deterg	NS1 inh	AmpC inh detg	SARS PLpro yeast	Giardia growth	Mammalian tox	Giardia FBPA inh-2	Rabbit aldolase	GAPDH counter
O=C(/C=C/c1ccc(Cl)cc1)NC(=S)N1C[C@H]2C[C@H](C1)c1cccc(=O)n1C2	7.1µM	.	.	?	.	.	.	.	.	.
CCc1nnc(N/N=C/c2ccc(N3CCC(C)CC3)c([N+](=O)[O-])c2)n1N	7.1µM	.	.	?	.	?	.	?	.	.
O=C(c1cccc(F)c1F)N1CCCc2ccccc21	.	.	.	?	.	/	/	/	/	/
NCc1c(O)ccc2ccccc12	.	.	.	.	.	.	.	1.6µM	?	?
Nn1cnnc1N/N=C/c1ccc(Cl)c([N+](=O)[O-])c1	13µM	.	/	.	.	.	.	?	?	?
Nn1cnnc1N/N=C/c1ccc(F)cc1	20µM	.	.	?	.	.	.	?	.	?
CSc1ccccc1NC(=O)CN(C)Cc1cccc(Cl)c1	22µM	.	.	.	.	.	.	.	.	.
N#C/C(=N\Nc1ccccc1)C(N)=S	20µM	.	.	.	.	?	.	.	.	.
COC(=O)C1=C(O)/C(=C\c2cc(C)n(-c3ccc(F)cc3)c2C)N=C1C	16µM	.	/	.	.	.[10.4 µM]	.	.	.	.
COC(=O)/C(C#N)=C1/SC=C(C)N1c1ccccc1	.	.	.	.	.	/	/	/	/	/
N#CC(C#N)=C(C#N)c1ccc(Nc2ccccc2)cc1	22µM	.	.	.	.	?	.	.	.	.
COc1ccc(-c2n[nH]c(=S)n2N)c(OC)c1	10µM	.	/	.	.	.	.	.	.	.
Cc1cccc(C(=O)NC(=S)NNC(=O)c2ccccc2Cl)c1	?	.	.	?	.	.	.	.	.	.
COc1ccc(C(C)=O)cc1COc1ccc(-n2cnnn2)cc1	.	.	.	.	.	/	/	/	/	/
NNc1n[nH]c(=S)n1N	1.8µM	.	.	.	.	.	.	16µM	18µM	18µM
CN(CC(=O)NCc1ccccc1)Cc1cccc(F)c1	10µM	.	.	.	.	.	.	.	.	.
O=C(O)c1ccc(-c2ccccn2)s1	.	.	/	.	.	/	/	/	/	/
N#CCCN(Cc1cccnc1)C(=S)NC(=O)c1ccc(S(=O)(=O)N2CCCC2)cc1	7.9µM	.[11.4 µM]	/	.	.	.	.	.	.	.
Cc1cc(C)n2c(=S)[nH]nc2n1	2.2µM	.	.	?	.	.	.	.	?	.
CCOc1ccc(N(CC(=O)Nc2ccc(OC)cc2)C2=NC3CS(=O)(=O)CC3S2)cc1 (stereo not given)	13µM	.	.	.	.	.	.	.	.	.
Cc1nn(-c2ccccc2)cc1/C=N/NC(N)=S	.	.	.	.	.	/	/	/	/	/
O=C(O)c1cc(-c2ccccn2)n[nH]1	6.3µM	.	.	?	.	.	.	.	.	.
O=C(NCc1cccnc1)c1ccc(=O)oc1	.	.	.	.	.	/	/	/	/	/
Cc1oc(-c2ccccc2F)nc1Cn1c(SCc2cccc(C(F)(F)F)c2)nc2ccncc21	/	/	/	.	/	/	/	/	/	/
O[N+]1=CC=CCC1=S.On1ccccc1=S.[Zn]	0.5µM	/	/	/	/	10µM	2.8µM	?	?	?
SMILES	Giardia FBPA inh-1	AmpC no deterg	NS1 inh	AmpC inh detg	SARS PLpro yeast	Giardia growth	Mammalian tox	Giardia FBPA inh-2	Rabbit aldolase	GAPDH counter
c1ccc(Nc2ccc(Nc3ccccc3)cc2)cc1	/	.	/	.	.	/	/	/	/	/
CCOC(=O)c1cnc(-c2ccccc2O)nc1Cl	20µM	.	/	.	.	?	.	?	?	?
Cc1ccc(S(=O)(=O)N2CCOCC2)cc1NC(=O)CNCc1cccnc1	16µM	.	.	.	.	.[10.4 µM]	.	.	.	.
N#Cc1ccc(C2=CC(=O)C[C@H](c3ccc(F)cc3)C2)cc1	/	.	/	.	.	/	/	/	/	/
O=C(Nc1nnc(-c2ccc(F)cc2)s1)c1ccco1	.	.	.	.	.	/	/	/	/	/
Nn1c(Cc2ccccc2)n[nH]c1=S	.	.	.	.	.	/	/	/	/	/
N#Cc1ccc(CNc2cnccn2)cc1	.	.	.	.	.	/	/	/	/	/
O=C(Cc1ccc([N+](=O)[O-])cc1)Nc1ccon1	.	.	.	.	?	/	/	/	/	/
Nn1cnnc1N/N=C/c1cccc(Cl)c1Cl	?	.	.	.	.	.	.	9.2µM	12µM	15µM
Cn1cnc([N+](=O)[O-])c1Sc1ncccc1N	18µM	.	.	.	.	.	.	.	.	.
CC(C)(C)c1cc(C(=S)N2CCN(CCO)CC2)cc(C(C)(C)C)c1O	10µM	.	.	.	.	.[10.4 µM]	.	.	?	?
c1ccc(OCCOCCN2CCOCC2)cc1	.	.	.	.	.	/	/	/	/	/
COC(=O)C1=C(C)NC(=O)/C1=C\c1cc(C)n(-c2ccc(F)cc2)c1C	?	.	.	.	.	/	/	/	/	/
O=C(/C=C/c1ccc(Br)cc1)NC(=S)N1C[C@H]2C[C@H](C1)c1cccc(=O)n1C2	?	.	.	.	.	/	/	/	/	/
CC(C)(C)c1cc(C(=O)CCN2CCOCC2)cc(C(C)(C)C)c1O	.	.	.	.	.	/	/	/	/	/
c1cnc2nc(CSc3ncn[nH]3)cn2c1	.	.	/	.	.	/	/	/	/	/
Cc1csc(NC(=O)CSc2sc3c(O)cc(=O)[nH]c3c2C#N)n1	?	.	.	?	.	/	/	/	/	/
CC(=O)N1CCN(Cc2nc3cc(NC(=O)COc4cccc(C)c4)ccc3n2C)CC1	20µM	.	.	.	.	?	.	.	.	.
COc1cc(NC(=O)CNC(c2ccccc2)c2ccccc2)cc(OC)c1OC	.	.	.	.	.	/	/	/	/	/
CCC(Sc1nc2ncccc2[nH]1)C(=O)NCCc1ccccc1 (stereo not given)	2.2µM	.	.	.	.	.[10.4 µM]	.	.	.	.
Cc1ccc(NC(=O)Nn2cnnc2)c(C)c1	.	.	.	?	.	/	/	/	/	/
COc1ccc(NC(=O)CNC(c2ccccc2)c2ccccc2)cc1	20µM	.	.	?	.	.	.	.	.	.
Cc1ccc(NC(=S)Nn2cnnc2)c(C)c1	13µM	.	.	.	.	.	.	.	.	.
O=C(Nc1n[nH]c(=S)s1)c1ccco1	7.1µM	.	.	.	.	.	.	40µM	.	.
CCN1CCN(CCOCCOc2ccccc2)CC1	25µM	.	.	.	.	?	.	.	.	.
Nn1cnnc1N/N=C/c1ccccc1C(F)(F)F	?	.	.	.	.	/	/	/	/	/
Cc1ccc(Sc2c([N+](=O)[O-])ncn2C)cc1	.	.	.	.	.	/	/	/	/	/
